Structures are written as SMILES. Several values for one entry are separate records, joined by “and”; a condition that tells them apart may be missing. Identical values can stand only once. Inconclusive results are not listed. Entries that show only a call come without a potency. Activity calls are given as the source filed them. Calls follow the shape of the dose curve; as a rule, active = well fitted curve in the direction sought with a large enough effect; inconclusive = small, poorly fitted or top-dose-only effect, or another doubt; inactive = no such curve, though single readings can be large; an effect the other way counts as inactive or inconclusive.

A short description of assay [1]: qHTS for Inhibitors of Ubiquitin-specific Protease USP2a Using CHOP2 as the Reporter: K633 Counterscreen (AID 652168). Also: series mostly up to about 57 µM. In outline:
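Cell-free interference counterscreen without USP2a: compounds pinned into enzyme-free buffer (20 mM Tris pH 8, 2 mM beta-mercaptoethanol, 0.05% Chaps), then DiUb K48-4IQF substrate added (100 nM stock); fluorescence read kinetically, Ex 525/Em 598.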
Background: qHTS replaces the single test concentration by a dilution series.

The nature of assay [2]: qHTS for Inhibitors of Ubiquitin-specific Protease USP2a Using CHOP2 as the Reporter: Cytotox Assay (AID 652170). Also: nearly all actives have a fitted effect of over 70% in size. Also: potency is read from the fitted curve at half-maximal effect. In outline: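 HCT116 human colon cancer cells, 600 per well in DMEM with 10% FBS, exposed to compounds for 72 hr at 37 deg C. ATP measured by CellTiter-Glo luminescence, normalized to DMSO cells and no-cell background.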
For assay [3], the target named is Ubiquitin carboxyl-terminal hydrolase 2 (Homo sapiens) (UniProt O75604). The experiment in a line: qHTS for Inhibitors of Ubiquitin-specific Protease USP2a Using CHOP2 as the Reporter: K484 Substrate (AID 652173).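 Also: cleavage of internally quenched K48 di-ubiquitin substrate measured as rising fluorescence over time; nearly all actives have a fitted effect of over 70% in size.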 Also: potency is read from the fitted curve at half-maximal effect. The gist of the method:
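USP2 (dispensed at 5 nM) was pinned with compounds, then DiUb K48 internally quenched fluorescent substrate (dispensed at 100 nM) was added. The buffer was 20 mM Tris pH 8, 2 mM beta-mercaptoethanol and 0.05% CHAPS. Cleavage was read kinetically as rising fluorescence, Ex 525/Em 598.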

Ubiquitin carboxyl-terminal hydrolase 2 (Homo sapiens), sequence (O75604 whole entry, looked up): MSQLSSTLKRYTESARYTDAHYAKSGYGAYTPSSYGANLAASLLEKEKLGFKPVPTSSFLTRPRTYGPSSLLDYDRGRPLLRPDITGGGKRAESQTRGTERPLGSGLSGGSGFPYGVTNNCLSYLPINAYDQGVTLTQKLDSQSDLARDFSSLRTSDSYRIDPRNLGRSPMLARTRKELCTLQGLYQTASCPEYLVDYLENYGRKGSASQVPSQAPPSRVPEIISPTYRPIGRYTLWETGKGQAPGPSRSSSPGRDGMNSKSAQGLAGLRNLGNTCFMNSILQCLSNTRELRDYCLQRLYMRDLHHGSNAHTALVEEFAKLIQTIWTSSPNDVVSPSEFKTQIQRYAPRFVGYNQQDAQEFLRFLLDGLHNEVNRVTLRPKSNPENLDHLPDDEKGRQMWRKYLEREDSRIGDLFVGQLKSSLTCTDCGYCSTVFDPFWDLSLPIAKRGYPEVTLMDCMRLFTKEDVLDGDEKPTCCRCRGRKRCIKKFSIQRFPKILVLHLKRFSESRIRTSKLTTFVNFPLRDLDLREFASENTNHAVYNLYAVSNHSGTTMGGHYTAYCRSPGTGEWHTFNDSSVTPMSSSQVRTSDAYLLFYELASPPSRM

With `Cc1ccc(-c2cc(C(=O)Nc3ccc(S(N)(=O)=O)cc3)c3cccc(C)c3n2)cc1C`, the call in assay [1] was inactive. For the same molecule, in assay [2], the Potency result was “inactive”. In assay [3], the Potency was 17.2 µM (active) and 6.85 µM (active).
Take `O=C(Nc1ccc(S(=O)(=O)Nc2nccs2)cc1)c1ccnc2ccccc12`: the result in assay [1] was inactive. Also, in assay [2], the Potency entry is “inactive”. For the same molecule, the Potency in assay [3] was 21.7 µM (active).
For the molecule `Cc1ccc(S(=O)(=O)Nc2cnccc2C(=O)Nc2nc(-c3nc4ccccc4s3)cs2)cc1`, the result in assay [1] was inactive. The Potency result in assay [2] was “inactive”. In addition, the Potency in assay [3] is 1.72 µM (active).
For the molecule `Cc1ccc(S(=O)(=O)Nc2cnccc2C(=O)Nc2ccc(C#N)cc2)cc1`, the molecule was called inactive in assay [1]. Besides, the Potency entry in assay [2] was “inactive”. The Potency in assay [3] is 21.7 µM (active).
In the case of `Cc1ccc(S(=O)(=O)Nc2cc(Cl)c(Cl)cc2C(=O)Nc2nc(-c3ccccc3)cs2)cc1`, the outcome in assay [1] was inactive. The Potency in assay [2] was 5.26 µM (active); in assay [3] it was 1.37 µM (active).
On to `O=C(Nc1nc(-c2ccccc2)cs1)c1ccncc1NS(=O)(=O)c1ccc(F)cc1F`, for which the outcome in assay [1] was inactive. Moreover, the Potency entry in assay [2] was “inactive”. Further, the Potency in assay [3] is 3.06 µM (active).
Take `O=C(Nc1ccc(S(=O)(=O)Nc2nccs2)cc1)c1ccc(-c2ccccc2)cc1`: in assay [1], the outcome was inactive. In addition, the Potency entry in assay [2] was “inactive”. The Potency in assay [3] was 24.3 µM (active).
Take `O=C(Nc1nc(-c2ccccc2)cs1)c1ccncc1NS(=O)(=O)c1ccc(C(F)(F)F)cc1`: the outcome in assay [1] was inactive. Moreover, the Potency result in assay [2] is “inactive”. The Potency in assay [3] was 3.06 µM (active).
With `CCCc1ccc(C(=O)Nc2ccc(S(=O)(=O)Nc3nccs3)cc2)cc1`, the outcome in assay [1] was inactive. In addition, the Potency entry in assay [2] was “inactive”. For the same molecule, the Potency in assay [3] was 21.7 µM (active).
Turning to `CCC(=O)OC1CCC(C(=O)Nc2ccc([S+](=O)([O-])Nc3nccs3)cc2)CC1` (centres undefined), the result in assay [1] was inactive. For the same molecule, the Potency result in assay [2] and in assay [3] was “inactive” throughout.
For the molecule `O=C1CCCc2cc(S(=O)(=O)Nc3cnccc3C(=O)Nc3nc(-c4ccccc4)cs3)ccc2N1`, the call in assay [1] was inactive. Moreover, the Potency result in assay [2] is “inactive”. In addition, the Potency in assay [3] was 7.69 µM (active).
With `Cc1ccc(-c2cc(C(=O)Nc3ccc([N+](=O)[O-])cc3)c3ccccc3n2)cc1C`, the result in assay [1] was inactive. In addition, the Potency in assay [3] is 13.7 µM (active).
Take `Cc1ccc(S(=O)(=O)Nc2cnccc2C(=O)Nc2nc(-c3cnn(C)c3)cs2)cc1`: in assay [1], the molecule was called inactive. Moreover, the Potency entry in assay [2] was “inactive”. In addition, the Potency in assay [3] was 8.63 µM (active).
For `O=C(Nc1nc(-c2ccccc2)cs1)c1ccncc1NS(=O)(=O)c1c(F)cc(F)cc1F`, in assay [1], the call was inactive. Further, in assay [2], the Potency entry is “inactive”. For the same molecule, the Potency in assay [3] was 3.43 µM (active).
As for `O=C(O)C1CCC(C(=O)Nc2ccc([S+](=O)([O-])Nc3nccs3)cc2)CC1` (centres undefined), the result in assay [1] was inactive. For the same molecule, the Potency entry in assay [2] and in assay [3] was “inactive” in each case.
As for `Cc1ccc(-c2csc(Nc3ccc(S(=O)(=O)Nc4nccs4)cc3)n2)cc1C`, in assay [1], the outcome was inactive. Moreover, the Potency entry in assay [2] is “inactive”. In addition, the Potency in assay [3] is 4.32 µM (active).
On to `CCCOC1CCC(C(=O)Nc2ccc([S+](=O)([O-])Nc3nccs3)cc2)CC1` (centres undefined), for which the molecule was called inactive in assay [1]. The Potency entry in assay [2] and in assay [3] was “inactive” each time.
For `N#Cc1ccc(S(=O)(=O)Nc2cnccc2C(=O)Nc2nc(-c3ccccc3)cs2)cc1`, the molecule was classed as inactive in assay [1]. Further, in assay [2], the Potency result is “inactive”. For the same molecule, in assay [3], the Potency was 2.43 µM (active).
Regarding `CCCc1ccc(-c2csc(NC(=O)c3ccncc3NS(=O)(=O)c3ccc(C)cc3)n2)cc1`, the molecule was classed as inactive in assay [1]. The results for the Potency in assay [2] and in assay [3] were 20.9 µM (active) and 1.53 µM (active), respectively.
The like results for `N#Cc1cnc(NS(=O)(=O)c2ccc(NC(=O)Cc3ccc(Cl)c(Cl)c3)cc2)s1` were, in that order, “inactive”, “inactive” and 3.43 µM (active).
For `O=C(Nc1nc(-c2ccccc2)cs1)c1ccncc1NS(=O)(=O)c1cccc(Cl)c1`, in that order: “inactive”, “inactive” and 3.85 µM (active).
The like results for `Cc1ccc(S(=O)(=O)Nc2cnccc2C(=O)Nc2nc(-c3ccc(Oc4ccccc4)cc3)cs2)cc1` were, in that order, “inactive”, 20.9 µM (active) and 2.17 µM (active).
Take `Cc1ccc(S(=O)(=O)Nc2cnccc2C(=O)Nc2nc(-c3ccco3)cs2)cc1`: the call in assay [1] was inactive. The Potency in assay [3] was 4.32 µM (active).
With `Nc1cccc(S(=O)(=O)Nc2cnccc2C(=O)Nc2nc(-c3ccccc3)cs2)c1`, in assay [1], the molecule was classed as inactive. Besides, in assay [2], the Potency result was “inactive”. Moreover, the Potency in assay [3] was 13.7 µM (active).
With `Cc1ccc(S(=O)(=O)Nc2cnccc2C(=O)Nc2nc(-c3cccnc3)cs2)cc1`, the molecule was classed as inactive in assay [1]. Moreover, the Potency entry in assay [2] is “inactive”. Moreover, the Potency in assay [3] is 13.7 µM (active).
For the molecule `Cc1ccc(C(=O)Nc2ccc(S(=O)(=O)Nc3nccs3)cc2)cc1C`, the result in assay [1] was inactive. Moreover, the Potency entry in assay [2] was “inactive”. In addition, in assay [3], the Potency was 24.3 µM (active).
Consider `Cc1ccc(S(=O)(=O)Nc2cnccc2C(=O)Nc2nc(-c3ccccc3F)cs2)cc1`, for which, in assay [1], the result was inactive. Further, in assay [3], the Potency was 2.17 µM (active).
On to `O=C(Nc1nc(-c2ccccc2)cs1)c1ccncc1NS(=O)(=O)c1cccs1`, for which the call in assay [1] was inactive. For the same molecule, the Potency entry in assay [2] is “inactive”. Moreover, in assay [3], the Potency is 3.43 µM (active).
Take `Cc1ccc(S(=O)(=O)Nc2cnccc2C(=O)Nc2nc(-c3cccc(F)c3)cs2)cc1`: the molecule was called inactive in assay [1]. In addition, the Potency in assay [2] was 20.9 µM (active); in assay [3], 1.37 µM (active).

Values taken from PubChem BioAssay (NCATS).
